# PubChem BioAssay (NCI)
# Compounds without any hit were thinned out: in the full panel of roughly 83,000, 20% have a hit.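 Note: values are percent growth. 100 is the growth of untreated cells, values between 100 and 0 indicate rising inhibition; between -100 and 0 indicates cell death.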 Unmarked numbers belong to inactive results. Activity calls are given as the source filed them. Rule for the calls: active = growth percent below 10; inactive = the rest.
# Tests used:
# Experiment in all cases: NCI-60 one-dose screen, 48 h (100 = growth as untreated, 0 = no growth, -100 = all killed)
# Settings in all cases: 10 µM unless noted
# SK-MEL-2 melanoma = system: SK-MEL-2 melanoma
# EKVX NSCLC = system: EKVX NSCLC
# SN12C renal = system: SN12C renal
# UO-31 renal = system: UO-31 renal
# TK-10 renal = system: TK-10 renal
# ACHN renal = system: ACHN renal
# A498 renal = system: A498 renal
# CCRF-CEM leukemia = system: CCRF-CEM leukemia
# MOLT-4 leukemia = system: MOLT-4 leukemia
# SR leukemia = system: SR leukemia
# RPMI-8226 leukemia = system: RPMI-8226 leukemia
# OVCAR-8 ovarian = system: OVCAR-8 ovarian
# OVCAR-5 ovarian = system: OVCAR-5 ovarian
# OVCAR-4 ovarian = system: OVCAR-4 ovarian
# SK-OV-3 ovarian = system: SK-OV-3 ovarian
# IGROV1 ovarian = system: IGROV1 ovarian
# OVCAR-3 ovarian = system: OVCAR-3 ovarian
# HS 578T breast = system: HS 578T breast
# NCI/ADR-RES ovarian = system: NCI/ADR-RES ovarian
# T-47D breast = system: T-47D breast
SMILES,growth (SK-MEL-2 melanoma),growth (EKVX NSCLC),growth (SN12C renal),growth (UO-31 renal),growth (TK-10 renal),growth (ACHN renal),growth (A498 renal),growth (CCRF-CEM leukemia),growth (MOLT-4 leukemia),growth (SR leukemia),growth (RPMI-8226 leukemia),growth (OVCAR-8 ovarian),growth (OVCAR-5 ovarian),growth (OVCAR-4 ovarian),growth (SK-OV-3 ovarian),growth (IGROV1 ovarian),growth (OVCAR-3 ovarian),growth (HS 578T breast),growth (NCI/ADR-RES ovarian),growth (T-47D breast)
O=C1C(Cl)=C(Nc2ccc3c(c2NC2=C(Cl)C(=O)c4ccccc4C2=O)C(=O)c2ccccc2C3=O)C(=O)c2ccccc21,40.8%,34.5%,4.99% (active),23.1%,77.3%,29.2%,50.5%,17.8%,8.53% (active),13.3%,28.1%,22.3%,3.29% (active),-12% (active),90.3%,6.05% (active),-2.06% (active),42.2%,7.89% (active),10.5%
Nc1n[nH]c2cccc(C#Cc3cccc(NC(=O)c4cc(N5CCOCC5)cc(C(F)(F)F)c4)c3)c12,0.377% (active),59.9%,57.6%,17.5%,36.5%,25.3%,-5.08% (active),44.2%,30.4%,43.5%,40.5%,45.5%,42.4%,51.5%,35.1%,9.97% (active),67.3%,40.5%,47%,28.3%
O=C1Nc2ccc(Br)cc2/C1=N\N=C/c1cn(Cc2ccccc2)c2ccccc12,91.3%,56.2%,84.5%,75.7%,82.4%,98.9%,15.3%,81.1%,67%,80.1%,95.9%,96.1%,28.3%,84.3%,76.2%,80.7%,109%,80.9%,99.5%,89.6%
CC1CCCN(CCCCCOc2ccc3oc4ccc(Cl)cc4c(=O)c3c2)C1 (stereo unspecified),96.7%,78.3%,74.6%,70.7%,92%,89.4%,76.3%,72.8%,48.5%,21%,61.8%,75%,70.4%,63.2%,91.9%,68.7%,76.6%,84.7%,73%,64.8%
O=C(Nc1ccc2ncnc(Nc3cccc(C(F)(F)F)c3)c2c1)c1cccs1,90.7%,32.5%,68.5%,51.1%,47.4%,47.4%,18.9%,37.2%,17.6%,33.8%,40.8%,49.9%,63.9%,33.1%,83.7%,32.7%,29.1%,103%,55.7%,32.3%
Cc1nn(-c2ccc(-c3ccc(OC(F)(F)F)cc3)cc2)c2nc(-c3ccccc3)nc(N)c12,101%,97.7%,92.5%,82.4%,89.7%,100%,90.2%,88.9%,82.4%,55.6%,118%,93%,98.3%,102%,108%,99.3%,107%,115%,90.8%,78.5%
Nc1ccc(C2=NN(C(=O)c3cc(-c4ccc(Cl)cc4)nc4ccccc34)C(c3ccccc3)C2)cc1 (stereo unspecified),37.1%,40.4%,51.2%,49.5%,58.5%,51.5%,30%,24.1%,41.2%,25.9%,8.12% (active),37.5%,73.4%,63.1%,24.6%,50.9%,3.55% (active),29.4%,12.7%,30.8%
COCCOCCOCc1n(Cc2ccc3ccccc3c2)c2ccccc2[n+]1Cc1ccc2ccccc2c1,-18.8% (active),47.4%,11.7%,81.9%,3.33% (active),93.9%,12%,12%,4% (active),-39.5% (active),-6.22% (active),,21.4%,17%,2.88% (active),-7.12% (active),7.16% (active),39.9%,105%,-3.39% (active)
O=C(O)c1cc(N=Nc2ccc(-c3ccc(N=Nc4c(S(=O)(=O)O)cc5ccc(Nc6ccccc6)cc5c4O)cc3)cc2)ccc1O,93.8%,101%,98.7%,81.3%,106%,102%,99.4%,101%,97.9%,105%,104%,,109%,102%,98.4%,100%,103%,106%,104%,
O=C(CCc1nnco1)c1nc2ccc([N+](=O)[O-])cc2[nH]1,94.7%,94%,107%,74.9%,146%,101%,126%,109%,97.9%,91.5%,129%,,108%,105%,107%,97.6%,105%,102%,104%,101%
Fc1ccc(N/N=C/c2ccc(-n3cccn3)cc2)cc1,103%,81.3%,108%,80.4%,111%,91.7%,119%,89.5%,89%,64.1%,97.7%,,112%,95.6%,84.6%,78.3%,93.6%,108%,87.6%,86.1%
O=C1CS/C(=N/c2nnc(-c3ccc(O)cc3)s2)N1,108%,92.7%,101%,93.5%,115%,103%,108%,97%,80.5%,93.1%,101%,,103%,110%,82%,107%,107%,95.4%,99.3%,75.3%
CCOC(=O)/C(=C/c1c(-c2ccccc2)[nH]c2ccccc12)C(=O)c1ccc(Cl)cc1,61.8%,30.6%,56%,57.9%,82.2%,19.3%,73.7%,14.5%,1.71% (active),9.07% (active),-17.2% (active),,95.8%,46.8%,81.6%,98.5%,38.5%,63.4%,45.4%,24.9%
CC(C)CSc1nc(Nc2ccccc2)c(C#N)c(-c2ccc(F)cc2)n1,78.8%,23.2%,-26% (active),-3.98% (active),-22.9% (active),-43.2% (active),-0.717% (active),31.1%,65.5%,-11.1% (active),21.6%,29.4%,40.8%,-81.3% (active),46.8%,1.71% (active),-33.2% (active),14.6%,41.1%,29.1%
CSc1nc(-c2ccco2)c2c(N)[nH]nc2n1,99.3%,81.2%,109%,88.3%,105%,101%,66.4%,111%,82.7%,76.1%,109%,,109%,109%,98.6%,109%,116%,108%,103%,75.7%
COc1ccc(Nc2cc(NC(=O)CNc3cc(OC)c(Cl)c(OC)c3Cl)ncn2)cc1,84.8%,72.2%,89.2%,59.6%,93.1%,78.8%,-1.25% (active),89.3%,52.2%,78.1%,62.5%,,88.1%,80.1%,79.8%,74.2%,81.6%,83.4%,84.8%,47.1%
COC1=CC2C=C(C3N(c4ccccc4)NC(=O)[C@@H]4CCCN34)C(=O)NC2C=C1 (stereo partly specified),97.9%,96.7%,107%,86.9%,100%,102%,95.9%,113%,124%,105%,110%,,107%,96.8%,104%,105%,104%,99%,101%,99%
O=C1CC(c2ccc(O)c(O)c2)Oc2cc(O)c([C@@H]3O[C@H](CO)[C@@H](O)[C@H](O)[C@H]3O)c(O)c21 (stereo partly specified),104%,99.5%,98.7%,103%,106%,102%,108%,97.3%,100%,98.6%,99.3%,,98.7%,101%,103%,109%,104%,105%,110%,95.8%
CC(=O)O[C@@H]1C[C@]2(C)[C@H]3[C@H](O)C[C@@H]4C5=CC(C)(C)CC[C@]5(C)CC[C@@]4(C)[C@]3(C)CC[C@H]2C(C)(C)[C@H]1O,107%,96.5%,99.9%,84.1%,104%,102%,119%,106%,87.1%,87.1%,124%,,106%,106%,107%,106%,101%,99.1%,104%,82.3%
CC(=O)Nc1ccc2c(c1)Cc1cc(F)ccc1-2,94.8%,104%,107%,56.8%,104%,104%,73.2%,99.1%,89.4%,87.5%,93.6%,,106%,109%,106%,92.8%,98.6%,103%,97.5%,
O=Cc1[nH]c(Sc2ccccc2)c2ccccc12,81.6%,76.1%,77.7%,48.6%,80.3%,96.6%,95.3%,12.1%,17%,59.3%,7.59% (active),,87.4%,58.3%,83.5%,88.2%,50.4%,64.9%,69.7%,44.1%
COc1cc(C)ccc1Oc1nc(Nc2ccc(N3CCOCC3)cc2)ncc1N=Cc1cc(C(F)(F)F)cc(C(F)(F)F)c1,70.2%,81.7%,80.3%,47.6%,81.6%,56.3%,58.8%,82%,44.7%,49.7%,69.7%,,75.7%,71%,43.3%,33.4%,76.5%,61.9%,69.9%,57.7%
C=CCn1c(SCC(=O)Nc2ccc(C(=O)/C=C/c3cc(OC)c(OC)c(OC)c3)cc2)nnc1-c1ccc(Cl)cc1,26.3%,21.6%,27.9%,26.5%,35.9%,37.4%,15.6%,6.62% (active),7.87% (active),3.83% (active),-21.6% (active),,88.9%,37.3%,51.4%,14.3%,-41.9% (active),48.6%,41.3%,18.1%
c1ccc(Sc2ncccn2)nc1,107%,106%,106%,87.9%,109%,98.2%,92.9%,104%,98.4%,95.5%,65.6%,,101%,98.1%,99.4%,108%,102%,94%,96.4%,
CCN1CCN(Cc2ccc(NC(=O)c3cccc(C#Cc4cccc5[nH]nc(N)c45)c3)cc2C(F)(F)F)CC1,-70.1% (active),-46.4% (active),-35.4% (active),-92.3% (active),-94.4% (active),-81.1% (active),-63.5% (active),-16.2% (active),-31.2% (active),-49.2% (active),-36.9% (active),,-20% (active),-2.48% (active),-13.5% (active),-60.3% (active),-62.8% (active),-19.9% (active),-35% (active),-32% (active)
O=C(Nc1cccc(-c2cccc(F)c2)c1)C1CCN(Cc2cccc3cccnc23)CC1,63.1%,68.4%,74.2%,35.8%,60.1%,65.5%,55.3%,57.2%,17.6%,-32.7% (active),19%,,82.9%,51.6%,68.3%,62.7%,60.8%,60.9%,73%,
CSc1cccc(NC(=O)Nc2nc3c(C)cccc3s2)c1,98.5%,80.2%,94.3%,84.4%,119%,101%,106%,106%,99.9%,83.7%,60.7%,,117%,85%,97.1%,90.2%,117%,87.7%,91.5%,95%
COc1ccc(/C=C/C(=O)C(CC2CCC2)C(=O)/C=C/c2ccc(OC)c(OC)c2)cc1OC,-16.7% (active),-0.196% (active),-20.7% (active),-98.1% (active),-32.8% (active),-77.2% (active),-34.5% (active),8.4% (active),4.1% (active),-17% (active),-7.68% (active),,-12.9% (active),35.2%,16.2%,-17.1% (active),-33.2% (active),25.4%,3.14% (active),-5.5% (active)
C=C1C(=O)O[C@H]2[C@H]1CC/C(COC(=O)Nc1nc3ccccc3[nH]1)=C\CC[C@@]1(C)O[C@@H]21,68.1%,58.7%,67.4%,43.1%,46.3%,32.5%,102%,6.53% (active),45.9%,16.2%,31.6%,80.8%,127%,81.3%,89.1%,27.9%,17.3%,94.5%,92.1%,50.3%
